Results published in the supplement of paper PMC8975748.
Counter-ions that a name gives are not always drawn. ± gives the standard deviation of the averaged measurements.

How the values were obtained:
[1] = test system: Saccharomyces cerevisiae BY4741 SeMeCo community; assay: mean cell size (pixel area) (pixels); higher = larger cells; settings: 10 µM; 24 h; SM minimal medium
Summary of the method: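 Mean cell pixel area per well was measured in a four-plasmid fluorescent community of Saccharomyces cerevisiae BY4741, where every plasmid complements one auxotrophy and carries a fluorescent marker. Cells from an overnight preculture at OD600 = 1.0 were diluted to OD600 = 0.3 and dispensed at 70 µl into 384-well plates acoustically predosed with drug to a final 10 µM in SM medium. Incubation lasted 24 h, followed by paraformaldehyde fixation, automated confocal imaging and analysis in Harmony. Reported figures are averaged over 3 replicates. Same SeMeCo high-content imaging drug screen: Selleck FDA-approved drugs at 10 µM, 24 h in SM medium, 384-well plates, 3 replicates.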

[2] = test system: Saccharomyces cerevisiae BY4741 SeMeCo community; assay: z-score of prototroph abundance vs DMSO median; higher = larger share of this subpopulation than in DMSO controls; settings: 10 µM; 24 h; SM minimal medium; subpopulation (auxotrophy): Prototroph
Summary of the method: (§1)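 Scoring was based on each subpopulation's abundance, expressed as a z-score against the vehicle-well median. A Saccharomyces cerevisiae BY4741 community with four plasmids, each restoring one auxotrophy and encoding a distinct fluorescent protein, was pre-grown overnight to OD600 1.0, diluted to 0.3, and added at 70 µl to 384-well plates acoustically predosed with library drugs (10 µM final). It then grew 24 h in minimal SM medium before paraformaldehyde fixation and automated confocal microscopy, with single-auxotroph fluorescent strains setting thresholds and autofluorescence correction.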

[3] = test system: Saccharomyces cerevisiae BY4741 SeMeCo community; assay: z-score of subpopulation abundance vs DMSO median, subpopulation auxotrophic for M; higher = larger share of this subpopulation than in DMSO controls; settings: 10 µM; 24 h; SM minimal medium; subpopulation (auxotrophy): M
Summary of the method: as §1

[4] = test system: Saccharomyces cerevisiae BY4741 SeMeCo community; assay: z-score of subpopulation abundance vs DMSO median, subpopulation auxotrophic for L; higher = larger share of this subpopulation than in DMSO controls; settings: 10 µM; 24 h; SM minimal medium; subpopulation (auxotrophy): L
Summary of the method: as §1

[5] = test system: Saccharomyces cerevisiae BY4741 SeMeCo community; assay: z-score of subpopulation abundance vs DMSO median, subpopulation auxotrophic for U; higher = larger share of this subpopulation than in DMSO controls; settings: 10 µM; 24 h; SM minimal medium; subpopulation (auxotrophy): U
Summary of the method: as §1

[6] = test system: Saccharomyces cerevisiae BY4741 SeMeCo community; assay: z-score of subpopulation abundance vs DMSO median, subpopulation auxotrophic for LU; higher = larger share of this subpopulation than in DMSO controls; settings: 10 µM; 24 h; SM minimal medium; subpopulation (auxotrophy): LU
Summary of the method: as §1

[7] = test system: Saccharomyces cerevisiae BY4741 SeMeCo community; assay: z-score of subpopulation abundance vs DMSO median, subpopulation auxotrophic for LM; higher = larger share of this subpopulation than in DMSO controls; settings: 10 µM; 24 h; SM minimal medium; subpopulation (auxotrophy): LM
Summary of the method: as §1

[8] = test system: Saccharomyces cerevisiae BY4741 SeMeCo community; assay: z-score of subpopulation abundance vs DMSO median, subpopulation auxotrophic for HM; higher = larger share of this subpopulation than in DMSO controls; settings: 10 µM; 24 h; SM minimal medium; subpopulation (auxotrophy): HM
Summary of the method: as §1

[9] = test system: Saccharomyces cerevisiae BY4741 SeMeCo community; assay: z-score of subpopulation abundance vs DMSO median, subpopulation auxotrophic for HU; higher = larger share of this subpopulation than in DMSO controls; settings: 10 µM; 24 h; SM minimal medium; subpopulation (auxotrophy): HU
Summary of the method: as §1

[10] = test system: Saccharomyces cerevisiae BY4741 SeMeCo community; assay: z-score of subpopulation abundance vs DMSO median, subpopulation auxotrophic for HL; higher = larger share of this subpopulation than in DMSO controls; settings: 10 µM; 24 h; SM minimal medium; subpopulation (auxotrophy): HL
Summary of the method: as §1

[11] = test system: Saccharomyces cerevisiae BY4741 SeMeCo community; assay: z-score of subpopulation abundance vs DMSO median, subpopulation auxotrophic for HLU; higher = larger share of this subpopulation than in DMSO controls; settings: 10 µM; 24 h; SM minimal medium; subpopulation (auxotrophy): HLU
Summary of the method: as §1

[12] = test system: Saccharomyces cerevisiae BY4741 SeMeCo community; assay: z-score of subpopulation abundance vs DMSO median, subpopulation auxotrophic for HLM; higher = larger share of this subpopulation than in DMSO controls; settings: 10 µM; 24 h; SM minimal medium; subpopulation (auxotrophy): HLM
Summary of the method: as §1

[13] = test system: Saccharomyces cerevisiae BY4741 SeMeCo community; assay: z-score of subpopulation abundance vs DMSO median, subpopulation auxotrophic for LUM; higher = larger share of this subpopulation than in DMSO controls; settings: 10 µM; 24 h; SM minimal medium; subpopulation (auxotrophy): LUM
Summary of the method: as §1

[14] = test system: Saccharomyces cerevisiae BY4741 SeMeCo community; assay: z-score of subpopulation abundance vs DMSO median, subpopulation auxotrophic for HLUM; higher = larger share of this subpopulation than in DMSO controls; settings: 10 µM; 24 h; SM minimal medium; subpopulation (auxotrophy): HLUM
Summary of the method: as §1

[15] = test system: Saccharomyces cerevisiae BY4741 SeMeCo community; assay: z-score of subpopulation abundance vs DMSO median, subpopulation auxotrophic for H; higher = larger share of this subpopulation than in DMSO controls; settings: 10 µM; 24 h; SM minimal medium; subpopulation (auxotrophy): H
Summary of the method: as §1

[16] = test system: Saccharomyces cerevisiae BY4741 SeMeCo community; assay: z-score of subpopulation abundance vs DMSO median, subpopulation auxotrophic for UM; higher = larger share of this subpopulation than in DMSO controls; settings: 10 µM; 24 h; SM minimal medium; subpopulation (auxotrophy): UM
Summary of the method: as §1

[17] = test system: Saccharomyces cerevisiae BY4741 SeMeCo community; assay: z-score of subpopulation abundance vs DMSO median, subpopulation auxotrophic for HUM; higher = larger share of this subpopulation than in DMSO controls; settings: 10 µM; 24 h; SM minimal medium; subpopulation (auxotrophy): HUM
Summary of the method: as §1

SMILES | mean cell size [1] | z-score of prototroph abundance [2] | z-score of subpopulation abundance [3] | z-score of subpopulation abundance [4] | z-score of subpopulation abundance [5] | z-score of subpopulation abundance [6] | z-score of subpopulation abundance [7] | z-score of subpopulation abundance [8] | z-score of subpopulation abundance [9] | z-score of subpopulation abundance [10] | z-score of subpopulation abundance [11] | z-score of subpopulation abundance [12] | z-score of subpopulation abundance [13] | z-score of subpopulation abundance [14] | z-score of subpopulation abundance [15] | z-score of subpopulation abundance [16] | z-score of subpopulation abundance [17]
O=C(Cn1cnnn1)N[C@@H]1C(=O)N2C(C(=O)O)=C(CSc3nncs3)CS[C@H]12 [Ceftezole] | 12 ± 0.2 | 0.89 | -1.1 | -0.41 | 0.9 | 0.9 | -0.52 | -1.26 | -0.51 | -0.41 | -0.25 | -0.2 | 0.28 | 0.55 |  |  | 
C[C@]1(COc2ccc(N3CCC(Oc4ccc(OC(F)(F)F)cc4)CC3)cc2)Cn2cc([N+](=O)[O-])nc2O1 [Delamanid] |  | -0.2 | -0.38 | 1.53 | -0.77 | 0.18 | 0.45 | 0 | -0.43 |  | 0.12 | 0.05 | 0.42 | 0.08 | 0.86 | -0.53 | 
CCCNC(C)C(=O)Nc1ccccc1C (stereo not given) [Prilocaine] | 12.51 ± 0.059 |  | -0.72 | 1 | -0.13 | 0.36 | -0.18 | 0.09 | 0.57 | -0.2 | 0.3 | 0.16 | 0.36 | 0.52 |  | -0.84 | 
CC[C@@H](CO)NCCN[C@@H](CC)CO [Ethambutol 2HCl] | 12.46 ± 0.11 | -0.36 | -0.81 | 0.27 | 1.13 | 1.65 |  | -0.9 | 0.27 | 0.36 | 0.56 | 0.16 | 1.15 | 0.6 | -1.02 | 1.23 | 
CC(=O)NC[C@H]1CN(c2ccc(N3CCOCC3)c(F)c2)C(=O)O1 [Linezolid] | 12.51 ± 0.11 | -0.12 | -0.22 | -0.63 | 1.39 | 0.78 | 0.19 | -0.27 | -0.11 | -0.58 | 0.07 |  | -0.15 |  | -0.56 | 0.29 | 0.01
Nc1nc(N)nc(-c2cc(Cl)ccc2Cl)n1 [Irsogladine] |  | 1.03 | -0.36 | -0.15 | -1.06 | -1.09 | 0.16 | -0.68 | -0.69 | -0.18 | 0.75 |  | -0.45 | -0.22 |  | -1.92 | -1.16
CC[N+](CC)(CC)CCOc1cccc(OCC[N+](CC)(CC)CC)c1OCC[N+](CC)(CC)CC [Gallamine Triethiodide] | 12.6 ± 0.14 |  | 0.42 | -0.79 | 0.76 | 0.16 | -0.42 |  | 0.25 | -1.15 | 0.07 |  | -0.03 | -0.08 | -0.16 |  | 0.25
CCCN1CCCC[C@H]1C(=O)Nc1c(C)cccc1C [Ropivacaine HCl] | 12.6 ± 0.13 | -0.38 | 0.95 | 0.47 | 0.42 | 0.42 | 0.37 |  |  | -0.74 | -0.22 |  | -0.08 | 0.18 | -0.94 | 0.78 | -0.03
O=C1c2cccc3c2[C@H](CCC3)CN1[C@@H]1CN2CCC1CC2 [Palonosetron] | 12.2 ± 0.14 | -0.11 | -0.21 | -0.81 | -0.35 | -0.39 | -0.55 | -0.24 | -0.06 |  | -0.63 |  | 0.34 | -0.4 | -0.77 | 0.49 | 0.12
CN1C(C(=O)Nc2ccccn2)=C(O)c2sc(Cl)cc2S1(=O)=O [Lornoxicam] | 12.1 ± 0.13 | -0.29 | -0.04 | -0.14 | 0.67 | -0.21 |  | -0.77 |  | -0.56 | -0.19 |  | 0.46 | -0.1 | -0.26 |  | -0.27
NC(=O)c1cn(Cc2c(F)cccc2F)nn1 [Rufinamide] | 12.2 ± 0.16 | -0.37 | 0.02 | 1.41 | -0.6 | 0.45 | 0.7 | 0.75 |  | 0.55 | 0.55 |  |  | 0.29 | 0.5 |  | 0.45
CCc1cc(C(N)=S)ccn1 [Ethionamide] | 12.45 ± 0.074 | 0.06 | 0.23 | 0.86 | -0.01 | 0.05 |  | 0.03 |  | -0.03 | -0.14 |  | -0.07 | -0.72 |  | 0.25 | -0.25
CCOc1cc(N)c(Cl)cc1C(=O)NCC1CN(Cc2ccc(F)cc2)CCO1 (stereo not given) [Mosapride Citrate] | 12.5 ± 0.12 | -0.84 | 0.17 | 0.92 | 0.31 | 0.9 | -0.05 | 0.32 | 0.11 | 0.35 | 0.02 |  | 0.54 |  | -0.34 | 0.37 | 0.97
CC(C)[N+]1(C)[C@@H]2CC[C@H]1C[C@@H](OC(=O)C(CO)c1ccccc1)C2 (stereo not given in full) [Ipratropium Bromide] | 12.4 ± 0.27 | 0.41 | -0.02 | 0.58 | -0.33 | 0.15 |  | -0.34 | -0.22 | -0.04 | -0.02 |  | -0.28 | 0.07 | -0.17 | -0.31 | -0.65
CCOC(=O)c1ccc(N)cc1 [Benzocaine] | 12.5 ± 0.19 | 0.6 | 1.02 | -0.13 |  | -1.24 | 0.32 | 0.67 | -1.28 | -1.2 | -0.97 |  | -0.29 | -0.38 | 0.27 | -0.58 | -0.48
O=C(Nc1c(Cl)cncc1Cl)c1ccc(OC(F)F)c(OCC2CC2)c1 [Roflumilast] | 12.4 ± 0.14 | 0.36 | 0.29 | -0.2 | 0.07 | 0.34 |  | -0.18 | 0.22 | -0.5 | -0.37 |  | -0.56 |  | -0.65 |  | -0.17
